# Measured values from the supplement of paper PMC4466140.
# B1: unnamed (peptide)
# chain: KRNRLKILLPFLEQS
# B2: unnamed (peptide)
# chain: YLTRPLPSTPNEDSR
# Biological target: CaNbp2
# Experiment: SPOT peptide array binding signal intensity (averaged, normalized) (arbitrary units (background-subtracted, floor 0; scale differs between SH3 domains)); higher = stronger binding of the SH3 domain to the peptide
# In short: (§1)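 GST-fused SH3 domains from four yeast species were expressed in E. coli BL21(DE3), purified on glutathione Sepharose and incubated at 10 μg/ml overnight at 4°C in TBS-based blocking buffer on cellulose membranes carrying synthetic 15-mer peptides, with cysteines replaced by serines. Bound protein was detected with anti-GST antibody, an HRP anti-mouse secondary and luminol, then imaged and quantified with Genespotter. Binding signal is the normalized, background-subtracted spot intensity averaged over replicates, in arbitrary units that differ between domains.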
row,Binder,SPOT peptide array binding signal intensity
1,B1,742
2,B2,≤ 0

# Biological target: CaRvs167
# Experiment: as above
# In short: as §1
row,Binder,SPOT peptide array binding signal intensity
1,B1,61.5
2,B2,144

# Biological target: CaRvs167-3
# Experiment: as above
# In short: as §1
row,Binder,SPOT peptide array binding signal intensity
1,B1,828
2,B2,≤ 0

# Biological target: CaSho1
# Experiment: as above
# In short: as §1
row,Binder,SPOT peptide array binding signal intensity
1,B1,1220
2,B2,1020

# Biological target: CaSla1-D1-D2
# Experiment: as above
# In short: as §1
row,Binder,SPOT peptide array binding signal intensity
1,B1,5
2,B2,≤ 0

# Biological target: CaSla1-D3
# Experiment: as above
# In short: as §1
row,Binder,SPOT peptide array binding signal intensity
1,B1,136
2,B2,≤ 0

# Biological target: ScAbp1
# Experiment: as above
# In short: as §1
row,Binder,SPOT peptide array binding signal intensity
1,B1,54
2,B2,3.5

# Biological target: ScBbc1
# Experiment: as above
# In short: as §1
row,Binder,SPOT peptide array binding signal intensity
1,B1,2.5
2,B2,5

# Biological target: ScBem1-D1
# Experiment: as above
# In short: as §1
row,Binder,SPOT peptide array binding signal intensity
1,B1,74
2,B2,≤ 0

# Biological target: ScBzz1-D1
# Experiment: as above
# In short: as §1
row,Binder,SPOT peptide array binding signal intensity
1,B1,20.5
2,B2,6.5

# Biological target: ScBzz1-D2
# Experiment: as above
# In short: as §1
row,Binder,SPOT peptide array binding signal intensity
1,B1,53
2,B2,14

# Biological target: ScCyk3
# Experiment: as above
# In short: as §1
row,Binder,SPOT peptide array binding signal intensity
1,B1,102
2,B2,≤ 0

# Biological target: ScFus1
# Experiment: as above
# In short: as §1
row,Binder,SPOT peptide array binding signal intensity
1,B1,1980
2,B2,≤ 0

# Biological target: ScHof1
# Experiment: as above
# In short: as §1
row,Binder,SPOT peptide array binding signal intensity
1,B1,1.5
2,B2,9.5

# Biological target: ScHse1
# Experiment: as above
# In short: as §1
row,Binder,SPOT peptide array binding signal intensity
1,B1,2110
2,B2,≤ 0

# Biological target: ScLsb1
# Experiment: as above
# In short: as §1
row,Binder,SPOT peptide array binding signal intensity
1,B1,3
2,B2,20

# Biological target: ScLsb2
# Experiment: as above
# In short: as §1
row,Binder,SPOT peptide array binding signal intensity
1,B1,5
2,B2,2.5

# Biological target: ScLsb3
# Experiment: as above
# In short: as §1
row,Binder,SPOT peptide array binding signal intensity
1,B1,145
2,B2,3260

# Biological target: ScLsb4
# Experiment: as above
# In short: as §1
row,Binder,SPOT peptide array binding signal intensity
1,B1,9.5
2,B2,706

# Biological target: ScMyo3
# Experiment: as above
# In short: as §1
row,Binder,SPOT peptide array binding signal intensity
1,B1,2.5
2,B2,3

# Biological target: ScMyo5
# Experiment: as above
# In short: as §1
row,Binder,SPOT peptide array binding signal intensity
1,B1,2.25
2,B2,≤ 0

# Biological target: ScNbp2
# Experiment: as above
# In short: as §1
row,Binder,SPOT peptide array binding signal intensity
1,B1,130
2,B2,≤ 0

# Biological target: ScPex13
# Experiment: as above
# In short: as §1
row,Binder,SPOT peptide array binding signal intensity
1,B1,0.25
2,B2,992

# Biological target: ScRvs167
# Experiment: as above
# In short: as §1
row,Binder,SPOT peptide array binding signal intensity
1,B1,18.2
2,B2,417

# Biological target: ScSho1
# Experiment: as above
# In short: as §1
row,Binder,SPOT peptide array binding signal intensity
1,B1,1290
2,B2,3780

# Biological target: ScSla1-D1-D2
# Experiment: as above
# In short: as §1
row,Binder,SPOT peptide array binding signal intensity
1,B1,122
2,B2,17.5

# Biological target: ScSla1-D3
# Experiment: as above
# In short: as §1
row,Binder,SPOT peptide array binding signal intensity
1,B1,3.25
2,B2,1

# Biological target: SpAbp1-D1
# Experiment: as above
# In short: as §1
row,Binder,SPOT peptide array binding signal intensity
1,B1,114
2,B2,≤ 0

# Biological target: SpBbc1
# Experiment: as above
# In short: as §1
row,Binder,SPOT peptide array binding signal intensity
1,B1,1.5
2,B2,≤ 0

# Biological target: SpBzz1-D1
# Experiment: as above
# In short: as §1
row,Binder,SPOT peptide array binding signal intensity
1,B1,90
2,B2,74.5

# Biological target: SpBzz1-D2
# Experiment: as above
# In short: as §1
row,Binder,SPOT peptide array binding signal intensity
1,B1,≤ 0
2,B2,≤ 0

# Biological target: SpCyk3
# Experiment: as above
# In short: as §1
row,Binder,SPOT peptide array binding signal intensity
1,B1,3
2,B2,150

# Biological target: SpHof1
# Experiment: as above
# In short: as §1
row,Binder,SPOT peptide array binding signal intensity
1,B1,142
2,B2,2260

# Biological target: SpHof1-2
# Experiment: as above
# In short: as §1
row,Binder,SPOT peptide array binding signal intensity
1,B1,14
2,B2,1610

# Biological target: SpHof1-3
# Experiment: as above
# In short: as §1
row,Binder,SPOT peptide array binding signal intensity
1,B1,624
2,B2,776

# Biological target: SpHse1
# Experiment: as above
# In short: as §1
row,Binder,SPOT peptide array binding signal intensity
1,B1,1780
2,B2,1.75

# Biological target: SpLsb1
# Experiment: as above
# In short: as §1
row,Binder,SPOT peptide array binding signal intensity
1,B1,1.5
2,B2,1

# Biological target: SpLsb4
# Experiment: as above
# In short: as §1
row,Binder,SPOT peptide array binding signal intensity
1,B1,56
2,B2,2190

# Biological target: SpMyo1
# Experiment: as above
# In short: as §1
row,Binder,SPOT peptide array binding signal intensity
1,B1,5.5
2,B2,60.2

# Biological target: SpNbp2
# Experiment: as above
# In short: as §1
row,Binder,SPOT peptide array binding signal intensity
1,B1,443
2,B2,≤ 0

# Biological target: SpPex13
# Experiment: as above
# In short: as §1
row,Binder,SPOT peptide array binding signal intensity
1,B1,21
2,B2,1.5

# Biological target: SpRvs167
# Experiment: as above
# In short: as §1
row,Binder,SPOT peptide array binding signal intensity
1,B1,7.5
2,B2,777

# Biological target: SpSla1-D1-D2
# Experiment: as above
# In short: as §1
row,Binder,SPOT peptide array binding signal intensity
1,B1,≤ 0
2,B2,9

# Biological target: SpSla1-D3
# Experiment: as above
# In short: as §1
row,Binder,SPOT peptide array binding signal intensity
1,B1,11
2,B2,≤ 0

# Biological target: AgAbp1
# Experiment: as above
# In short: as §1
row,Binder,SPOT peptide array binding signal intensity
1,B2,7

# Biological target: AgBbc1
# Experiment: as above
# In short: as §1
row,Binder,SPOT peptide array binding signal intensity
1,B2,39.5

# Biological target: AgBem1-D1
# Experiment: as above
# In short: as §1
row,Binder,SPOT peptide array binding signal intensity
1,B2,≤ 0

# Biological target: AgBzz1-D1
# Experiment: as above
# In short: as §1
row,Binder,SPOT peptide array binding signal intensity
1,B2,17.5

# Biological target: AgBzz1-D2
# Experiment: as above
# In short: as §1
row,Binder,SPOT peptide array binding signal intensity
1,B2,≤ 0

# Biological target: AgCyk3
# Experiment: as above
# In short: as §1
row,Binder,SPOT peptide array binding signal intensity
1,B2,42

# Biological target: AgFus1
# Experiment: as above
# In short: as §1
row,Binder,SPOT peptide array binding signal intensity
1,B2,≤ 0

# Biological target: AgHof1
# Experiment: as above
# In short: as §1
row,Binder,SPOT peptide array binding signal intensity
1,B2,13.2

# Biological target: AgHse1
# Experiment: as above
# In short: as §1
row,Binder,SPOT peptide array binding signal intensity
1,B2,≤ 0

# Biological target: AgLsb1
# Experiment: as above
# In short: as §1
row,Binder,SPOT peptide array binding signal intensity
1,B2,96

# Biological target: AgLsb4
# Experiment: as above
# In short: as §1
row,Binder,SPOT peptide array binding signal intensity
1,B2,853

# Biological target: AgMyo5
# Experiment: as above
# In short: as §1
row,Binder,SPOT peptide array binding signal intensity
1,B2,2.25

# Biological target: AgNbp2
# Experiment: as above
# In short: as §1
row,Binder,SPOT peptide array binding signal intensity
1,B2,≤ 0

# Biological target: AgRvs167
# Experiment: as above
# In short: as §1
row,Binder,SPOT peptide array binding signal intensity
1,B2,404

# Biological target: AgSho1
# Experiment: as above
# In short: as §1
row,Binder,SPOT peptide array binding signal intensity
1,B2,1790

# Biological target: AgSla1-D1-D2
# Experiment: as above
# In short: as §1
row,Binder,SPOT peptide array binding signal intensity
1,B2,1

# Biological target: AgSla1-D3
# Experiment: as above
# In short: as §1
row,Binder,SPOT peptide array binding signal intensity
1,B2,≤ 0

# Biological target: CaAbp1-D1
# Experiment: as above
# In short: as §1
row,Binder,SPOT peptide array binding signal intensity
1,B2,11

# Biological target: CaAbp1-D2
# Experiment: as above
# In short: as §1
row,Binder,SPOT peptide array binding signal intensity
1,B2,7

# Biological target: CaBbc1
# Experiment: as above
# In short: as §1
row,Binder,SPOT peptide array binding signal intensity
1,B2,134

# Biological target: CaBem1-D1
# Experiment: as above
# In short: as §1
row,Binder,SPOT peptide array binding signal intensity
1,B2,≤ 0

# Biological target: CaBzz1-D1
# Experiment: as above
# In short: as §1
row,Binder,SPOT peptide array binding signal intensity
1,B2,42

# Biological target: CaBzz1-D2
# Experiment: as above
# In short: as §1
row,Binder,SPOT peptide array binding signal intensity
1,B2,12.5

# Biological target: CaCyk3
# Experiment: as above
# In short: as §1
row,Binder,SPOT peptide array binding signal intensity
1,B2,8

# Biological target: CaFus1
# Experiment: as above
# In short: as §1
row,Binder,SPOT peptide array binding signal intensity
1,B2,≤ 0

# Biological target: CaHof1
# Experiment: as above
# In short: as §1
row,Binder,SPOT peptide array binding signal intensity
1,B2,69.8

# Biological target: CaHse1
# Experiment: as above
# In short: as §1
row,Binder,SPOT peptide array binding signal intensity
1,B2,28.5

# Biological target: CaLsb1
# Experiment: as above
# In short: as §1
row,Binder,SPOT peptide array binding signal intensity
1,B2,≤ 0

# Biological target: CaLsb4
# Experiment: as above
# In short: as §1
row,Binder,SPOT peptide array binding signal intensity
1,B2,406

# Biological target: CaMyo5
# Experiment: as above
# In short: as §1
row,Binder,SPOT peptide array binding signal intensity
1,B2,≤ 0
